Pol iota inh – qHTS for Inhibitors of Polymerase Iota. DNA polymerase iota (Homo sapiens), Q9UNA4. Pol iota fluorescent replication assay, 10 min. Potency, µM (doses to about 115 µM), without a hit: top-dose activity, negative = inhibition, hits mostly inhibitors. hit rate 1% among 390,000
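Fluorescent replication assay read twice, at 0 min and 10 min after adding 50 nM (final) substrate. Enzyme (10 nM) and compounds were first incubated 15 min at room temperature; enzyme-free buffer wells were negative controls.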
APEX1 inh – qHTS Assay for Inhibitors of the Human Apurinic/apyrimidinic Endonuclease 1 (APE1); recombinant APE1, TAMRA/BHQ-2 abasic DNA cleavage fluorescence; Potency, µM (series often up to 65.8 µM), for the others: top-dose activity change, negative = inhibition, hits mostly inhibitors; hit rate 0.35% among 350,000; DNA repair nuclease/redox regulator APEX1 (Homo sapiens), P27695; AID 2517, 2012;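 also: plate controls were vehicle for no effect and reference inhibitor for full effect; nearly all actives have a fitted effect of over 55% in size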
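Compound pre-exposure to 0.75 nM APE1, 15 min at ambient temperature. Reaction initiated with 50 nM TAMRA/BHQ-2 THF substrate, read immediately in kinetic mode, 525 nm excitation, 598 nm emission.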
POLB inh – qHTS Assay for Inhibitors of DNA Polymerase Beta | Pol beta primer extension/strand displacement, fluorescence kinetic | Potency, µM (top dose mostly 114 µM), for inactives: top-dose activity change, negative = inhibition, usual class: inhibitors | P06746 | hit rate 1.3% among 340,000; also: % is scaled to controls: 0 for no effect and ±100 for the full control effect
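Curves were derived by four-parameter Hill fits of normalized qHTS data. The kinetic fluorescent primer-extension read was taken at 0 and 10 min after 50 nM substrate, following a 15 min room-temperature preincubation of 10 nM enzyme with compounds.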
Pol kappa inh – qHTS for Inhibitors of Polymerase Kappa; hit rate 0.53% among 400,000; purified Pol kappa, fluorescent DNA synthesis assay, 10 min; Potency, µM (series often up to 107 µM), without a hit: at the highest dose activity, negative = inhibition, usual class: inhibitors; also: % is scaled to controls: 0 for no effect and ±100 for the full control effect
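10 nM Pol kappa was preincubated with compounds for 15 min at room temperature. Reaction started with 50 nM (final) substrate. Fluorescence read kinetically at 0 and 10 min.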
Pol eta inh – qHTS for Inhibitors of Polymerase Eta | hit rate 1.2% among 390,000 | recombinant Pol eta, fluorescent DNA replication assay | AID 588591, 2011 | Potency, µM (highest dose often 114 µM), without a hit: top-dose activity change, negative = inhibition, actives largely listed as inhibitors; also: % is scaled to controls: 0 for no effect and ±100 for the full control effect
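Fluorescent replication assay: 50 nM final substrate added after a 15 min room-temperature compound preincubation with 10 nM enzyme. Signal taken at 0 min and again at 10 min.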
GLS inh – qHTS for Inhibitors of Glutaminase (GLS) | AID 624170, 2012 | GLS enzymatic activity, qHTS titration | Potency, µM (top dose mostly 45.5 µM), for the others: at the top dose activity change, negative = inhibition, hits mostly inhibitors | hit rate 0.21% among 410,000 | Glutaminase kidney isoform, mitochondrial (Homo sapiens), O94925; also: % is scaled to controls: 0 for no effect and ±100 for the full control effect
Target sequence (O94925 whole entry, looked up, canonical isoform): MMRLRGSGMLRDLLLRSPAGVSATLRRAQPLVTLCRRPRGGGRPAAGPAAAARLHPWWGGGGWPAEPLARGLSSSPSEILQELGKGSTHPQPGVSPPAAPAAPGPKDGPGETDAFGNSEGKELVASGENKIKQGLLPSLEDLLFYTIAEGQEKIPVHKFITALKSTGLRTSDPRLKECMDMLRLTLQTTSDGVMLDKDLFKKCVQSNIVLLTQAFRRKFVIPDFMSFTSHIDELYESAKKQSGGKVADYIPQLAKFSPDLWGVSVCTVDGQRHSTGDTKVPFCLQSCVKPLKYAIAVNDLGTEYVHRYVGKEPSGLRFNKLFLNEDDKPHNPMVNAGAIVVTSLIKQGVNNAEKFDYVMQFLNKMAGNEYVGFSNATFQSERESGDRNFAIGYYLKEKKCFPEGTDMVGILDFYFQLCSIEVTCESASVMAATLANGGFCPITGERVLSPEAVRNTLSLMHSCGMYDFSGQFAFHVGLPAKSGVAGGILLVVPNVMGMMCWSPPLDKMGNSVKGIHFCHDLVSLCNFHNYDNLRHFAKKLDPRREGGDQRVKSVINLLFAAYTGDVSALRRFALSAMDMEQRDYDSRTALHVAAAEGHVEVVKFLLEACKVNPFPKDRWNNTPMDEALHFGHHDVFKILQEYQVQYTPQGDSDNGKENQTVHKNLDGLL
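Human kidney-isoform GLS in 45 mM KH2PO4 pH 8.2, 0.02% Tween-20, with compound, started with 1mM L-Glutamine (added stock). Glutamate oxidase/HRP/Amplex red coupled fluorescence read at start and after 30 min at RT.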
* = called active by the depositor; u = inconclusive; x = not tested or not shown; ! = a repeat was not active. Compounds with a hit are over-represented: about 2.4% of the library has one in this group of screens. Calls follow the shape of the dose curve; as a rule, active = well fitted curve in the direction sought with a large enough effect; inconclusive = small, poorly fitted or top-dose-only effect, or another doubt; inactive = no such curve, though single readings can be large; an effect the other way counts as inactive or inconclusive. Potency is read from the fitted curve at half-maximal effect.

SMILES	Pol iota inh	APEX1 inh	POLB inh	Pol kappa inh	Pol eta inh	GLS inh
O=C(c1ccc2c(=O)n(Cc3ccco3)c(=S)[nH]c2c1)N1CCN(Cc2ccc3c(c2)OCO3)CC1	89.1µM*	x	x	u	x	x
O=C(N/N=C/c1ccncc1)c1cc2c(ccc3ccccc32)o1	9.4%	12.6%	0.8%	-2.2%	u	2.8%
O=C(N/N=C/c1ccco1)c1cccc(S(=O)(=O)Nc2ccccc2Cl)c1	44.7µM*	u	22.4µM*	u	20µM*	-15.3%
O=C(Nc1ccc(C2=NCCN2)cc1)c1ccc(C(=O)Nc2ccc(C3=NCCN3)cc2)c(Cl)c1	u	-6.0%	0.891µM*	u	-15.5%	-14.8%
Cc1cc(C)cc(N(CC(=O)NC2CC3CCC2C3)S(C)(=O)=O)c1 (stereo unspecified)	89.1µM*	0.4%	-1.0%	-8.2%	1.3%	-2.1%
COc1ccc(CCN2CC(C(=O)NCCc3ccc(C)cc3)CC2=O)cc1OC (stereo unspecified)	79.4µM*	u	u	u	u	-14.9%
Cc1ccc(OCCCSc2nc(-c3ccc(C(C)(C)C)cc3)nc3cc(=O)[nH]n23)cc1C	0.8%	x	u	-19.8%	44.7µM*	-9.9%
CCOCCCNC(=S)Nc1ccc2nc3n(c(=O)c2c1)CCCCC3	-2.8%	8.2%	1.8%	-22.4%	1.1%	12.3%
O=C1c2ccccc2C(=O)c2cc(S(=O)(=O)Nc3cccc4cccnc34)ccc21	x	1.2%	x	x	x	x
c1cncc(-c2nn3c(Cn4nnc5ccccc54)nnc3s2)c1	-18.1%	-8.3%	10.3%	-14.9%	-0.8%	-0.2%
N#Cc1ccsc1NC(=O)CSc1ncnc2ccccc12	u	11.3%	35.5µM*	u	u	2.2%
O=C1OCC2OC(O)C(O)C(O)C2OC(=O)c2cc(O)c(O)c(O)c2-c2c(O)c(O)c3oc(=O)c4c(c(O)c(O)c5oc(=O)c2c3c54)-c2c1cc(O)c(O)c2O (stereo unspecified)	x	0.0355µM*	0.159µM*	x	x	x
CCOC(=O)c1c(C)nc(C)c(C(=O)OCC)c1-c1ccc(OC)cc1	27.5%	6.0%	0.159µM*!	-8.2%	-7.1%	-4.8%
O=C(/C=C/c1ccc(/C=C/C(=O)Nc2ccc(C3=NCCN3)cc2)cc1)Nc1ccc(C2=NCCN2)cc1	x	31.6µM*	x	18.9µM*	x	x
O=C(O)/C=C1\NC(=O)c2ccccc21	-4.1%	-3.9%	13.4%	-10.0%	4.0%	-0.2%
CC1=C(c2ccc(C)c(C)c2)S(=O)(=O)N=C1N1CCC(C(=O)Nc2cccc(F)c2)CC1	u	x	20µM*	-14.5%	x	-3.1%
Cc1cccc(N2CCN(c3ccc(C(=O)O)cc3NC(=O)c3cccc(Cl)c3)CC2C)c1 (stereo unspecified)	-15.8%	x	31.6µM*	-7.3%	-0.5%	-8.2%
O=c1c2cccc(Cl)c2nc2n1Cc1ccccc1-2	27.2%	1.9%	-22.2%	-2.6%	-8.3%	12.6µM*
COc1ccc2[nH]c3c(c2c1)CCN1C(=O)C(CC(=O)NCCC2=CCCCC2)C[C@H](C(=O)N2CCOCC2)[C@@]31CCC1CCCC1 (stereo partly specified)	-9.7%	-9.9%	x	8.5%	-13.9%	-0.1%
Cc1ccc(OCCn2cnc3cc([N+](=O)[O-])ccc3c2=O)cc1	167.7%	-4.7%	35.8%	0.7%	-7.1%	-12.3%
Cc1cc(NC(=O)CSCC(=O)N(c2ccc(F)cc2)C(C(=O)NC2CCCCC2)c2ccc(O)c(O)c2)no1 (stereo unspecified)	u	-1.1%	20µM*	-19.5%	u	-0.5%
COc1cc(C(=O)NNC(=O)c2ccc(NC(C)=O)cc2)cc(OC)c1OC	16.8%	1.5%	4.9%	6.3%	-2.9%	-1.4%
O=C(c1ccc2c(=O)n(Cc3ccc4c(c3)OCO4)c(=S)[nH]c2c1)N1CCN(Cc2ccccc2)CC1	19.2%	x	x	-6.1%	x	x
Cc1cccc(-c2nc3c(c(SCc4ccccc4Cl)n2)Cc2c(CO)cnc(C)c2O3)c1	6.1%	x	11.9%	-17.5%	-4.5%	-0.2%
Cc1cc(N2CCN(c3ccccc3F)CC2)n2cnnc2n1	13.9%	x	11.1%	-9.2%	-7.0%	2.0%
SMILES	Pol iota inh	APEX1 inh	POLB inh	Pol kappa inh	Pol eta inh	GLS inh
Cc1c(/C=C2\SC(=Nc3cccc(C(=O)O)c3)NC2=O)c2ccccc2n1C	u	8.2%	u	-37.2%	79.4µM*	21.7%
COc1ccc(S(=O)(=O)Nc2cc(C)c(O)c(S(=O)(=O)c3ccccc3)c2)cc1	-5.6%	-1.7%	1.8%	-11.6%	-1.3%	52.8%
Cc1ccc(OCC(=O)c2cc(C)c(C)cc2C)c([N+](=O)[O-])n1	u	u	2.8%	-17.9%	u	-5.3%
C#CCSc1nncn1C(=O)/C=C/c1ccccc1	-1.8%	1.7%	31.6%	-3.4%	9.8%	3.3%
COc1cccc(NC(=O)Cn2cc(C(=O)c3ccc(F)cc3)c(=O)c3cc(OC)ccc32)c1	25.5%	x	40.4%	5.6%	-3.5%	-3.3%
Cc1nnc2ccc(-c3cccc(NC(=O)Cc4cccs4)c3)nn12	35.5µM*	3.0%	12.6µM*	u	u	0.2%
Cc1ccc(-c2nc(-c3cc4cccc(OCc5cccc(F)c5)c4oc3=O)no2)cc1	-7.9%	x	35.5µM*	-25.6%	35.5µM*	-7.7%
CCCNC(=O)Nc1nc2ccccc2s1	-12.5%	-2.8%	24.6%	-11.3%	-4.6%	-3.8%
O=[N+]([O-])c1cc2no[n+]([O-])c2cc1N1CCCCC1	u	x	x	u	15.8µM*	-19.1%
COC1OC(COC(=O)c2ccccc2)C(OC(=O)c2ccccc2)C1OC(=O)c1ccccc1 (stereo unspecified)	-1.1%	-1.7%	9.4%	-17.9%	-10.1%	-3.5%
CC(C)N1CCN(Cc2cccc(-n3cccn3)c2)CC1CCO (stereo unspecified)	52.5%	-0.2%	81.0%	7.1%	-16.3%	-0.1%
CC1CC(=O)N(c2ccc(NCc3ccc(Cl)cc3)c([N+](=O)[O-])c2)C1=O (stereo unspecified)	4.7%	3.4%	2.9%	-1.5%	-29.9%	3.1%
C=CCNC(=S)NCC	-25.3%	-4.1%	-1.0%	-9.1%	-9.8%	-2.3%
Cn1nc(C(F)(F)F)c(/C=N/OC(=O)c2ccccc2Cl)c1SCc1ccc(Cl)cc1	18.5%	1.4%	u	-22.2%	-10.7%	-3.2%
CC1=NN(c2cccc(Cl)c2)C(=O)C1	3.55µM*	-1.5%	0.5%	-20.4%	-16.0%	2.4%
O=C(NC(N1CCOCC1)C(Cl)(Cl)Cl)c1ccco1 (stereo unspecified)	2.9%	17.2%	-11.8%	-3.1%	-7.3%	4.0%
CC1CCN(c2c(NCc3ccc(C(=O)NCCc4ccc(Cl)cc4)cc3)c(=O)c2=O)CC1	u	1.1%	31.6µM*	-20.0%	-13.0%	6.3%

Screening data deposited in PubChem BioAssay by National Center for Advancing Translational Sciences (NCATS).
